Results on five molecules are retold here after PubChem BioAssay.

A short description of assay [1]: anti-His antibody binders, primary screen, artefact control for SMM control protein annotation, biochemical, small-molecule microarray, 635 nm fluorescence (AID 1128).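 Further: score merges feature fluorescence with signal-to-noise for each printed compound spot.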 The settings on record: anti-His Alexa647 antibody binding, higher = more signal.
Assay [2] deals with Human papillomavirus type 1a E7 protein (residues 1-88). The assay is described as follows: HPV1a E7 small-molecule binders, primary screen, biochemical, small-molecule microarray, residues 1-88, 635 nm (AID 1129). As to conditions: small-molecule microarray binding, fluorescence 635 nm; higher = more signal.
Assay [3] concerns the target Focal adhesion kinase 1 (Homo sapiens) (UniProt Q05397). The assay is described as follows: small-molecule microarray binders of FAK, primary screen, biochemical, 635/667 nm fluorescence, BSA, DTT (AID 1130).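 Further: composite of spot emission at 667 nm and signal to noise over triplicate slides.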 As to conditions: PTK2 binding, 635 nm fluorescence, higher = more signal.
Assay [4] has as its system Fibrinogen (Alexa647-labelled). The assay is described as follows: fibrinogen binders on compound microarrays, profiling panel, artefact control for SMM control-protein annotation, biochemical, small-molecule microarray, 635/667 nm fluorescence (AID 1131).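 Further: z-score merges 667 nm fluorescence with per-spot signal-to-noise over triplicate slides.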 The settings on record: fibrinogen-A647 binding fluorescence, higher = more signal.
Assay [5] deals with Follistatin (Homo sapiens) (UniProt P19883). The assay is described as follows: follistatin binders on small-molecule microarrays, primary screen, biochemical, small-molecule microarray, 635/667 nm fluorescence (AID 1132). As to conditions: FST binding, 635 nm fluorescence, higher = more signal.
Sequence of Follistatin (Homo sapiens) (P19883 whole entry, looked up): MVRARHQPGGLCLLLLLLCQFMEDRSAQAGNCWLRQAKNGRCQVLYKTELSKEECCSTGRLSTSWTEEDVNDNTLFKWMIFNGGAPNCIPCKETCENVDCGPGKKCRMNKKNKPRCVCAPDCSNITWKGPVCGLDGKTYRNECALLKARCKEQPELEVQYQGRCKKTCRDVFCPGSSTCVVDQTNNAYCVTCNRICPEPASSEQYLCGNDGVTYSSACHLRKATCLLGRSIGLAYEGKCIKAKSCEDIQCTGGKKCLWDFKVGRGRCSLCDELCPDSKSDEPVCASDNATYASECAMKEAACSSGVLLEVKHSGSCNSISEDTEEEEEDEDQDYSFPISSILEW
Assay [6] addresses Fibroblast growth factor 2 (Homo sapiens) (UniProt P09038). The assay is described as follows: FGF2 binders on small-molecule microarrays, primary screen, biochemical, small-molecule microarray, 635/667 nm fluorescence (AID 1133). The settings on record: small-molecule microarray binding, FGF2, fluorescence 635/667; higher = more signal.
Assay [7] is described as follows: mitochondrial membrane potential change in A549 cells, profiling panel, cell-based, JC-1 fluorescence, basal, 24 h, 100 nL (AID 1138).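 Further: A549 lung adenocarcinoma cells under basal conditions with no added stimulus; test concentration not given here.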 The settings on record: higher = more signal.
Another assay relates to Lefty1. The assay is described as follows: Lefty1 binders on small-molecule microarrays, primary screen, biochemical, small-molecule microarray, 635/667 nm fluorescence (AID 1139). The settings on record: small-molecule microarray binding, fluorescence 635/667; higher = more signal.
The subject of assay [8] is wheat germ agglutinin (Triticum aestivum), Alexa647-labelled. The assay is described as follows: wheat germ agglutinin binders on compound microarrays, profiling panel, artefact control for SMM control-protein annotation, biochemical, small-molecule microarray, 635/667 nm fluorescence (AID 1140).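 Further: score merges 667 nm feature emission with signal to noise over triplicate slides.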 The settings on record: WGA-A647 binding, 635 nm fluorescence, higher = more signal.

For assay [9], the target named is Luciferin 4-monooxygenase (Photinus pyralis) (UniProt P08659). The assay is described as follows: firefly luciferase enzyme inhibitors, primary screen, biochemical, luminescence, purified enzyme, 2006 set (AID 1141).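 Further: cell-free assay with purified firefly luciferase at 100 ng per well in PBS; test concentration not given here.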 The settings on record: SteadyGlo luminescence, 30 min, higher = more signal, called active from +8 up or from −8 down.
Sequence of Luciferin 4-monooxygenase (Photinus pyralis) (P08659 whole entry, looked up): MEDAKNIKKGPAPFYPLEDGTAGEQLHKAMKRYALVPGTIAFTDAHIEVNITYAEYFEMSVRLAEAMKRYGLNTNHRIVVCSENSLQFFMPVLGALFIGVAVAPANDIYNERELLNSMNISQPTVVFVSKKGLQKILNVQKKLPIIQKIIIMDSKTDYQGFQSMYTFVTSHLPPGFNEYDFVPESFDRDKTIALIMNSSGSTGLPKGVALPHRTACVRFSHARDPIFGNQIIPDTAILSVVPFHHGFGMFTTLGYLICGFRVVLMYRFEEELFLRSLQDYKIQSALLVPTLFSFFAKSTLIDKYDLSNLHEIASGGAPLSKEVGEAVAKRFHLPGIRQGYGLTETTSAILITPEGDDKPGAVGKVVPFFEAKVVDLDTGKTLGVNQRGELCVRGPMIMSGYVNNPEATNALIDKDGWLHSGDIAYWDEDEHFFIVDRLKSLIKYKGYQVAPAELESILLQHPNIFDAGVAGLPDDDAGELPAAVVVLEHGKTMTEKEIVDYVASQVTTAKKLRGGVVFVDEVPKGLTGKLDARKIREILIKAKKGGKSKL
In assay [10] the test system is Wnt5a (protein binding on small-molecule microarray). The assay is described as follows: Wnt5a binders on small-molecule microarray, primary screen, biophysical, 635/667 nm fluorescence (AID 1142).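 Further: fluorescence read at 667 nm with signal to noise per printed feature.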 The settings on record: 635 nm fluorescence, higher = more signal.
Assay [11] in a line: cell viability in Huh7 cells, primary screen, cytotoxicity control for HCV replication inhibitor project, CellTiter-Glo luminescence, basal, 48 h (AID 1143).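 Further: Huh7 hepatoma cells carrying a hepatitis C replication reporter with no stimulus; test concentration not given here.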 The settings on record: Huh7 HCV replicon, higher = more signal, called active from +8 up or from −8 down. (In general: In ATP-based viability assays light output follows the ATP content of the culture.)
Assay [12] can be described thus: P. aeruginosa biofilm formation inhibitors, primary screen, PAO1 strain, BacTiter-Glo luminescence, LB-PBS (AID 1144). The settings on record: 12 h, higher = more signal.
A short description of assay [13]: CREB reporter modulators without forskolin, primary screen, cell-based, PC12, CRE-LacZ reporter, unstimulated (AID 1145). The settings on record: no forskolin, luminescence, 4.5 h, higher = more signal, called active from +8 up or from −8 down.
A short description of assay [14]: CREB reporter modulators under forskolin, primary screen, cell-based, PC12, CRE-LacZ reporter, forskolin-stimulated (AID 1146).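 Further: PC12 cells with 6xCRE LacZ reporter stimulated by forskolin 10 µM; beta-galactosidase reporter signal reflecting CREB driven transcription.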 As to conditions: luminescence, 4.5 h, higher = more signal, called active from +8 up or from −8 down.
The target in assay [15] is Streptavidin (Streptomyces avidinii) (UniProt P22629). The assay is described as follows: streptavidin binders on small-molecule microarray, primary screen, artefact control for SMM compound annotation, biophysical, 635/667 nm fluorescence (AID 1147).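 Further: signal reflects streptavidin binding to arrayed compounds as a control protein.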 The settings on record: streptavidin binding, higher = more signal.
Sequence of Streptavidin (Streptomyces avidinii) (P22629 whole entry, looked up): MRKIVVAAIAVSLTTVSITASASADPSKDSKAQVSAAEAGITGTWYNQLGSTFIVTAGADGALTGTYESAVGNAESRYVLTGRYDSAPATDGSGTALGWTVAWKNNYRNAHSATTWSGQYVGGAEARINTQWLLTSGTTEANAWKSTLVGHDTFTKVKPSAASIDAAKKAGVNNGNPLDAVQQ
Assay [16] is described as follows: small-molecule binders of probe aInhba, primary screen, biochemical, small-molecule microarray, 635/667 nm fluorescence (AID 1148).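 Further: score merges 667nm spot fluorescence with signal-to-noise for antibody binding to printed compounds.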 As to conditions: higher = more signal.
The target of assay [17] is Torsin-1A (Homo sapiens) (UniProt O14656). The assay is described as follows: torsin A binders from cell lysate, primary screen, small-molecule microarray, wild-type, 635/667 nm (AID 1149). The settings on record: COS7 hTOR1A-WT lysate, 635 nm fluorescence, higher = more signal.
Sequence of Torsin-1A (Homo sapiens) (O14656 whole entry, looked up): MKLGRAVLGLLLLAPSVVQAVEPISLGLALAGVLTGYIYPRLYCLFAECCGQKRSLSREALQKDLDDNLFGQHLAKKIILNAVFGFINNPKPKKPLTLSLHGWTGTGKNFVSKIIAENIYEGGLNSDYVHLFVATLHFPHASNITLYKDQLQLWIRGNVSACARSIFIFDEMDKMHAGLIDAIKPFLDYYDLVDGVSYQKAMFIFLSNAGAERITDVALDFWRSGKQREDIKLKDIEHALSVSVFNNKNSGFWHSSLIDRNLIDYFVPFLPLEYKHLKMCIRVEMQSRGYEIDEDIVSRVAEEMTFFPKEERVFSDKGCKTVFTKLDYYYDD
The target is the same in assay [18]. The assay is described as follows: small-molecule binders of mutant TOR1A in lysate, primary screen, cell lysate, small-molecule microarray, COS7 lysate, 635/667 nm fluorescence (AID 1150).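 Further: score pools 667 nm emission and signal to noise measuring lysate protein binding.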 As to conditions: COS7 hTOR1A mutant lysate, 635 nm fluorescence, higher = more signal.
The test system of assay [19] is Sonic hedgehog protein (Shh). The assay is described as follows: small-molecule binders of Shh protein, primary screen, biochemical, small-molecule microarray, 635/667 nm fluorescence (AID 1151).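 Further: Shh protein binding to compounds spotted on small-molecule microarray slides; score combines spot fluorescence intensity with signal-to-noise across triplicate slides.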 As to conditions: small-molecule microarray binding, 635 nm fluorescence; higher = more signal.

Active and inactive are the calls of the source. Unless noted, how the calls were made is not given here.

Sequence of Focal adhesion kinase 1 (Homo sapiens) (Q05397 whole entry, looked up): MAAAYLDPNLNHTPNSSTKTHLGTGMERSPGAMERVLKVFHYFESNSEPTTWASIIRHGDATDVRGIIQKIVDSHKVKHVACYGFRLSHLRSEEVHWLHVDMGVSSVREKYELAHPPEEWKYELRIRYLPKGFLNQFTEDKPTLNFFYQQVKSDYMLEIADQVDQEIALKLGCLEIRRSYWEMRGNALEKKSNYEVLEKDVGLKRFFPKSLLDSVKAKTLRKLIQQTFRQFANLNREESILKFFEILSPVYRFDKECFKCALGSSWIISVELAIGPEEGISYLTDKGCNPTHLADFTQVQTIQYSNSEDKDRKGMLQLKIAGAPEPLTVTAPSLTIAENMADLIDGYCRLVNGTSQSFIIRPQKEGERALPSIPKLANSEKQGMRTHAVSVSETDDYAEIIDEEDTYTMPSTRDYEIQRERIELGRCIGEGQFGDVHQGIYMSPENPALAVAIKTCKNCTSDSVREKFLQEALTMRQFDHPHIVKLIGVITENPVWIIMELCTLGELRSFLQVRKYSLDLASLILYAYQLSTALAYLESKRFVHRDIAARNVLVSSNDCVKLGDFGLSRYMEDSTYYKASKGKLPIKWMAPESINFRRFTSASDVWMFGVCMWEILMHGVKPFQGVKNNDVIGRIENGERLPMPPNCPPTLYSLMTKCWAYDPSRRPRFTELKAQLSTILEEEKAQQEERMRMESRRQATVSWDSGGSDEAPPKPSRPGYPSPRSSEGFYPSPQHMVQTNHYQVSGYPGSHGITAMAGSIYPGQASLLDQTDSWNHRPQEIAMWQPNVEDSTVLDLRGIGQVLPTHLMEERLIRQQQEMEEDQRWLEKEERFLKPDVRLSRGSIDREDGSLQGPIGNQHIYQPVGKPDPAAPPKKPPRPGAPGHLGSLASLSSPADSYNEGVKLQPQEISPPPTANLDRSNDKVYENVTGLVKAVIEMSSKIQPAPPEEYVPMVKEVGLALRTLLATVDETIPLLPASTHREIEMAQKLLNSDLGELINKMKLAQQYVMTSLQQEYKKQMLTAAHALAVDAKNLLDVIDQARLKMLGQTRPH
Sequence of Fibroblast growth factor 2 (Homo sapiens) (P09038 whole entry, looked up): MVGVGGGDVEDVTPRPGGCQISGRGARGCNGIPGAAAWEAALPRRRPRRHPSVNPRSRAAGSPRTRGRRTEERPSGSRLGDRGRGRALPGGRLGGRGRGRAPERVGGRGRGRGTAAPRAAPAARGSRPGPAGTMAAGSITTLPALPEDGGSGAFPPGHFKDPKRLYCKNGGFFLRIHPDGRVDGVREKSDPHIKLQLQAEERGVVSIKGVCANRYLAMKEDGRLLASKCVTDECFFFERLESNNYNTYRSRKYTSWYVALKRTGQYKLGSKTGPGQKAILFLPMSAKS

On to `CN1C(=O)C2C(C1=O)C1C=C(c3ccc(CO)cc3)C2C(C2CC2)N1Cc1cc2c(cc1Br)OCO2` (stereo not given), for which the composite z-score in assay [1] came out at 2.81; in assay [2], 1.23; in [3] it was 1.47; in assay [4] it was 0.976; in assay [5], 1.23; in [6] it was 0.784. The composite z-score with Lefty1 was 0.175; in assay [8] it was 1.18; in assay [10], 0.164; in assay [15], 1.75; in [16], 0.138; with Torsin-1A (Homo sapiens) [17], 1.16. The composite z-score was determined as 1.65 in the assay with Torsin-1A (Homo sapiens) [18] and 0.796 in assay [19]. Further, the z-score in assay [7] was 1.34; in assay [9], -1.9 (inactive); in assay [11], -5.17 (inactive); in [12] it was -0.401 (inactive); in assay [13], 0.622 (inactive); in assay [14], -1.62 (inactive).

Regarding `CCCCN1CC=CC23O[C@@H]4C=CCCOC(=O)C4[C@H]2C(=O)N(CCCO)[C@@H]3C1=O` (stereo not given in full), the composite z-score in [1] was -1.31; in [2], -1.79; in assay [3], -0.274; in assay [4], -1.42; in assay [5], 0.274; in assay [6] it was -0.469. Moreover, the composite z-score was -0.439 with Lefty1; -1.45 in [8]; -0.148 in assay [10]; -0.614 in assay [15]; -0.176 in assay [16]; -0.387 with Torsin-1A (Homo sapiens) [17]. For the same molecule, the composite z-score is -0.954 with Torsin-1A (Homo sapiens) [18] and -0.278 in assay [19]. Moreover, the z-score in assay [7] is -1.13; in [9], -0.11 (inactive); in assay [11], -2.05 (inactive); in [12] it was -1.19 (inactive); in assay [13], -0.484 (inactive); in assay [14], 0.46 (inactive).

Regarding `C=C(/C(=C/C[C@@H](OC(=O)c1ccncc1)c1ccc(CO)o1)c1cc(C(=O)OC)ccc1OC)C(C)C`, the composite z-score was determined as 1.02 in assay [1]; 1.23 in assay [2]; 0.317 in assay [3]; 0.415 in assay [4]; 1.09 in assay [5]; 1.3 in assay [6]. Further, the composite z-score with Lefty1 stood at 1.24; in assay [8], 0.553; in assay [10] it was 0.569; in assay [15] it was 0.229; in assay [16], 0.0633; with Torsin-1A (Homo sapiens) [17], 1.24. For the same molecule, the composite z-score in the assay with Torsin-1A (Homo sapiens) [18] worked out at 0.946; in assay [19], 1.2. Also, the z-score in [7] is 0.375; in assay [9] it was -4.24 (inactive); in assay [11], -0.82 (inactive); in [12] it was -0.0553 (inactive); in assay [13], 8.87 (active); in assay [14], 3.69 (inactive).

On to `[N-]=[N+]=NCc1ccccc1C[C@]1(C(=O)NCCN2CCOCC2)N=C(c2ccc(OCCCO)cc2)O[C@H]1c1ccccc1CN=[N+]=[N-]`, for which the composite z-score in assay [1] came out at 1.09; in assay [2], 1.21; in assay [3], 1.43; in assay [4], 0.99; in assay [5], 1.11; in assay [6] it was 0.783. Also, the composite z-score came out at 0.886 in the assay with Lefty1; 0.495 in assay [8]; 0.888 in [10]; 0.803 in assay [15]; 0.0155 in assay [16]; 0.0892 with Torsin-1A (Homo sapiens) [17]. The composite z-score with Torsin-1A (Homo sapiens) [18] stood at 0.938; in assay [19] it was 1.45. Moreover, the z-score in [7] was 0.963; in assay [9], 0.203 (inactive); in [11], -6.14 (inactive); in assay [12] it was -1.12 (inactive); in [13], 1.34 (inactive); in assay [14] it was -0.887 (inactive).

On to `COC(=O)[C@@]1(Cc2ccc(OC)cc2)[C@H]2c3cc(C(=O)N4CCCC4)n(C[C@H](O)CO)c3C[C@H]2CN1C(=O)c1ccccc1`, for which the composite z-score was 0.39 in [1]; 0.339 in [2]; 0.493 in [3]; 0.276 in assay [4]; -0.319 in assay [5]; -0.411 in [6]. Moreover, the composite z-score in the assay with Lefty1 is -0.752; in assay [8], 1.02; in [10], 0.0149; in assay [15], 0.528; in assay [16], 0.0082; with Torsin-1A (Homo sapiens) [17], -0.467. In addition, the figures for the composite z-score (with Torsin-1A (Homo sapiens) [18]; in assay [19]) were 0.354 and -0.666, respectively. The z-score in assay [7] was 0.605; in assay [9], 1.84 (inactive); in assay [11] it was -0.132 (inactive); in [12], -0.389 (inactive); in assay [13] it was -0.365 (inactive); in assay [14], 0.294 (inactive).
